# About 30 (0.04%) of roughly 69,000 compounds showed an effect of 50% or more. This excerpt belongs to a sample that is enriched for strong results.
# Target: T1, Histidine--tRNA ligase (Trypanosoma cruzi (strain CL Brener)) (UniProt Q4DA54)
# T1 sequence (whole entry): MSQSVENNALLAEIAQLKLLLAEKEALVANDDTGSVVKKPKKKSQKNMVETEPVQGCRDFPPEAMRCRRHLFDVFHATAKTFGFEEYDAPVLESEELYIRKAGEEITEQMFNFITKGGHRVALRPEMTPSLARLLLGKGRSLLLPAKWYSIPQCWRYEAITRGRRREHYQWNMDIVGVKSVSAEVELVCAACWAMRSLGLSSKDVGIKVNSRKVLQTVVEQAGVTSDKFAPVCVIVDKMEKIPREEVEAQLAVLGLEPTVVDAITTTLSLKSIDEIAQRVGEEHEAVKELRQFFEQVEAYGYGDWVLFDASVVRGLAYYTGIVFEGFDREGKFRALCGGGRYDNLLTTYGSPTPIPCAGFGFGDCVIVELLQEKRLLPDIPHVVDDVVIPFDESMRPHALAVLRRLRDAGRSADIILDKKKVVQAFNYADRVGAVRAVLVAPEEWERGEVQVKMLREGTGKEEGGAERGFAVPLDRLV
# Experiment: Trypanosoma cruzi histidyl tRNA synthetase (Tc-HisRS)
# Format: functional
# Parameters: scale not given: direction of the effect not stated beside the values
# Conditions: 30 µM
row,Compound,Percent Effect [%]
1,COC[C@@]12CCC[C@@H]1CN(C(=O)N1CCCC1)C2,5.03
2,Cc1ccc(C(=O)N2CCO[C@H]3[C@@H](OCc4ccccn4)CC[C@@H]32)o1,5.43
3,Cn1cc(C(=O)N[C@H]2CN(S(C)(=O)=O)[C@@H]3CCCO[C@H]23)cn1,4.9
4,COc1ccccc1C1CC(=O)Nc2nc(N3CCCCC3)sc21 (configuration not stated),74.5
5,O=C(c1ccccn1)N1C[C@@H]2CC[C@H](C1)N(C(=O)CCc1cccs1)C2,5.02
6,CC(C)CN1C(=O)CO[C@@H]2CN(C(=O)CC(F)(F)F)C[C@H]21,7.53
7,COc1ccc(C(C)C)cc1C1CC(=O)NCc2nc(N(C)C)sc21 (configuration not stated),7.85
8,CC/N=c1/c(NC(=O)C2CC2)c(O)oc2ccccc12,3.51
9,Cc1nnc(NC(=O)NCc2ccoc2)s1,7.43
10,O=C1[C@@H]2CCN(Cc3ccc(F)cc3)C[C@@H]2OCCN1c1cccnc1,8.02
11,c1ccc2c(c1)N(CC1CCOC1)CC21CCN(c2cnccn2)CC1 (configuration not stated),29.6
12,CC(C)(C)c1nc(CNC2CCCN(c3cccnn3)C2)no1 (configuration not stated),0.595
13,O=C(c1ccco1)N1CC[C@H]2[C@H]1CC(=O)N2c1cccnc1,0
14,Cc1csc(CN2CC[C@H]3C[C@H](c4nnc(C)[nH]4)O[C@@H]3C2)n1,-2.48
15,Cn1cc(NC(=O)N2CCCC2c2ccccn2)ccc1=O (configuration not stated),69.3
16,CC(C)=CCN1C[C@H]2CC[C@@H]1CN(C(=O)c1ccc3c(c1)OCO3)C2,-7.73
17,O=C(OCc1ccccc1)N1CC[C@H]2CC(CO)O[C@@H]2C1 (some centres not stated),-3.09
18,Cc1nc(CO[C@H]2CN(C(=O)c3cccnc3)[C@@H]3COC[C@H]23)cs1,-1.03
19,CN1CCCCC1c1ncc2c(n1)CCN(Cc1ccc(Cl)c(F)c1)C2 (configuration not stated),30
20,COc1ccc(CN2C[C@H]3CC[C@](O)(c4ccc(C)cn4)[C@H]3C2)c(F)c1,-0.54
21,CNc1nc2c(s1)C(c1c(Cl)cccc1Cl)CC(=O)N2 (configuration not stated),31.5

row,Compound,Percent Effect [%]
1,O=C(C1CCOCC1)N1C[C@H]2CCC[C@@]2(COc2cccnc2)C1,12.8
2,CNC(=O)[C@@]12CCC3(CCN(C(=O)COC)CC3)[C@@H]1CN(S(C)(=O)=O)C2,3.74
3,COCCNC(=O)[C@@]12CCO[C@@H]1CCN(Cc1scnc1C)C2,4.3
4,CCN1C(=O)COC[C@@H]1[C@H](O)c1ccc(NC(=O)COC)cc1,-5.47
5,NCC1CCN(C2CCN(c3ccc(-c4ccco4)cc3)CC2)C1 (configuration not stated),50.6
6,Cn1ccnc1CN1C[C@H]2CN(S(=O)(=O)c3ccccc3)CCN2C1=O,-1.49
7,COC[C@H]1CNC(=O)[C@@H]2CCN(Cc3cccc(C)n3)CC[C@H]12,3.92
8,COCCNC(=O)c1ccc2ccc(N(C)CC3CC3)n2c1,26.4
9,O=C(CO[C@@H]1CC[C@H]2[C@H]1OCCN2Cc1ccccn1)N1CCCC1,7.53
10,COc1ccc(OC)c(C2CCN(CC(C)(C)N3CCOCC3)C2)c1 (configuration not stated),8.29
11,COc1cccc(C2CC(=O)Nc3nc(N4CCCCC4)sc32)c1OC (configuration not stated),74.5
12,CC(C)=CCN1C(=O)[C@H]2CC[C@@H]1CN(c1ncccc1C(N)=O)C2,-2.41
13,CN(C)C(=O)COC[C@]12COC[C@H]1CN(Cc1ccccc1)C2,4.67
14,CS(=O)(=O)NC[C@]12COC[C@H]1CN(C(=O)C1CCSCC1)C2,-6.35
15,COCCNC(=O)c1ccc2ccc(N3CCN(CC4CC4)CC3)n2c1,38.8
16,CCCn1cc(NC(=O)c2ccc(S(C)(=O)=O)cc2)ccc1=O,56.7
17,CC(C)NC(=O)[C@H]1C[C@@H]2CN(C(=O)NCc3ccccc3)C[C@H]1O2,9.09
18,COc1ccc(CNC(=O)Nc2ccc(=O)n(C)c2)cc1,76.6
19,CNc1nc2c(s1)C(c1cccc(Cl)c1Cl)CC(=O)N2 (configuration not stated),34.8
20,Cc1noc([C@@H]2C[C@H]3OCC[C@H]3N(Cc3cc(C)c(C)o3)C2)n1,8.87
21,Cn1cc(CN2CC[C@H]3C[C@H](c4nc(C5CC5)cs4)O[C@@H]3C2)cn1,1.67

row,Compound,Percent Effect [%]
1,COCCN1C[C@H]2CC[C@@H]1CN(C(=O)CCc1c(C)nn(C)c1C)C2,13.1
2,C1CC(CN2C[C@@H]3C[C@@H](c4nnc(C5CC5)o4)O[C@@H]3C2)C1,0
3,CNC(=O)[C@H]1C[C@@H]2CN(S(=O)(=O)c3cccc(C)c3)C[C@@H]2N1C,5.88
4,CCN(CC)CCNC(=O)CCc1c(C)nn(-c2ccccc2Cl)c1C,0
5,COC(=O)c1ccc(CNC(=O)Nc2ccc(=O)n(C)c2)cc1,7.79
6,CCS(=O)(=O)N1Cc2c(Cn3ccnc3)nn(C)c2C1,2.67
7,CN(C)CCNC(=O)c1ccc2ccc(N(C)CC3CC3)n2c1,-9.13
8,Cc1cc(=O)n(C)cc1NC(=O)Cc1cccc(F)c1,14.2
9,O=C(CC1CC1)N[C@@H]1CN(C(=O)c2cccs2)C[C@@H]2CCCO[C@@H]21,0
10,Cc1nc(CNC2CCCN(c3cccnn3)C2)no1 (configuration not stated),6.55
11,CNC(=O)[C@H]1C[C@@H]2CN(C(=O)NC(C)C)C[C@H]1O2,1.03
12,CC(=O)N1CC[C@@H]2O[C@@H](COCC(=O)N3CCCC3)CC[C@@H]21,2.63
13,Cc1ccc(S(=O)(=O)N2C[C@H]3C[C@H](NC(=O)c4ccnn4C)[C@H]3C2)cc1,5.95
14,COc1ccc(CNC(=O)Nc2ccc(CN3CCOC3=O)cc2)cc1,2.12
15,CC(C)NC(=O)[C@H]1C[C@@H]2[C@@H](C1)OCCN2Cc1cccs1,3.48
16,COc1ccc(CN2C[C@@H]3CC[C@H](C2)N(Cc2snnc2C)C3)cc1,11.4
17,O=C1N(CC2CC2)CCC12CCN(c1ncccn1)CC2,4.51
18,O=C([C@H]1C[C@@H]2CCN(c3cccc(F)c3)C[C@H]2O1)N1CCCC1,0.952
19,COc1ccc(C)cc1CN1CCC(c2cc3ncccc3cn2)CC1,66.2
20,CCCOCC1CCN(C(=O)Cn2cccc(OC)c2=O)C1 (configuration not stated),10.3

# From ChEMBL document CHEMBL3988442, “University of Dundee, Small-Polar-MMV Screening Library” (2021)
